According to PubChem BioAssay AID624300 (Southern Research Specialized Biocontainment Screening …, 2012):
About 360 (15%) of roughly 2,400 compounds were called active.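 Rule for the calls: active = viability falls under 70% at one or more tested concentrations, taken as toxicity; inactive = viability stays over 70% at every dose.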 Only a sample is shown. Entries with a potency or affinity are not part of this list.

test: viability loss in HeLa cells – cytotoxicity control for MgcRacGAP inhibitor project, dose response (AID 624300); settings: CellTiter-Glo luminescence, 24 h; series mostly up to 100 µM

SMILES	outcome
CCOc1cc(/C=N\NC(=O)c2c(C)nc3ccccn23)ccc1O	inactive
Oc1ccc(-c2cn3c(n2)SCC3)cc1	inactive
CCN(CC)c1ccc(NC(=O)COc2ccc(-n3cnnn3)cc2)cc1	inactive
COc1cc(/C=C/CN2CCC(CO)(CC3CCCCO3)CC2)ccc1O (stereo not drawn)	inactive
CC(NS(=O)(=O)c1ccc(Cl)cc1)C(=O)OCC(=O)Nc1ccc(N(C)C)cc1 (stereo not drawn)	inactive
COC(=O)c1c(NC(=O)CCNCc2ccco2)sc2c1CCC2	inactive
CCN(CC)CCCNCC(=O)Nc1ccc2c(c1)CCC2	inactive
O=c1c2ccccc2n2c(=S)[nH]nc2n1-c1ccccc1	inactive
CN(C)C=NC1=NN(c2cccc(C(F)(F)F)c2)CC1	inactive
Cc1ccc(N2C(N)=C(C#N)C3(C(=O)N(C)c4ccccc43)C3=C2CC(C)(C)CC3=O)cc1Cl (stereo not drawn)	inactive
C=C1CC(C(=O)N/N=C/c2ccc(O)cc2)C1	inactive
O=c1c2ccc(F)cc2sn1-c1ccccc1	inactive
COc1cccc(-c2cc(C(=O)N3CCN(c4ccc(F)cc4)CC3)no2)c1	inactive
CC(=O)Nc1ccc2sn(-c3ccccc3)c(=O)c2c1	inactive
COc1ccc(N2C(=O)/C(=C/N(C)C)NC2=S)cc1	inactive
NS(=O)(=O)c1ccc(CCNCC(=O)N2CCC(Cc3ccccc3)CC2)cc1	inactive
CSC1=NN(c2ccccc2)CN(c2ccccc2)N1C	inactive
O=C(CNc1ccc(Oc2ccccc2)cc1)N1CCOCC1	inactive
COCC(C)NCc1ccccc1C (stereo not drawn)	inactive
CN(C)c1ccc(C=Cc2cnccn2)cc1	inactive
C[n+]1ccc(/C=C/c2ccccc2O)c2ccccc21	inactive
CCOc1ccccc1N1CCN(C/C=C/c2ccc(N(C)C)cc2)CC1	inactive
CCOCCCn1c(=O)c2ccccc2n2c(=S)[nH]nc12	inactive
COc1cc(/C=C(/NC(=O)c2ccccc2)C(=O)Nc2ccc(O)cc2)c([N+](=O)[O-])cc1OC	inactive

SMILES	outcome
COc1ccc(CN2CCN(Cc3ccc(C(F)(F)F)cc3)CC2)cc1	inactive
O=C(NCc1ccccc1)/C(=C\c1ccc(O)cc1)NC(=O)c1ccco1	inactive
CC(C)C1=Nc2cccc3cccc(c23)N1	inactive
COc1ccc(OC(=O)COc2cccc(C)c2)cc1	inactive
ON=C1c2ccccc2-c2ccc(O)cc21	inactive
CN(C)c1ccc2cc(S(=O)(=O)O)cc(O)c2c1	inactive
O=C(O)c1ccc2c(c1)C(=O)/C(=C\c1ccco1)C2=O	inactive
Clc1nc(NCc2cccnc2)nc(N2CCOCC2)n1	inactive
COc1cc(N)ccc1NC(=O)c1cccs1	inactive
COc1ccc(NC2CCCN(C(=O)c3ccc(C)nc3)C2)cc1 (stereo not drawn)	inactive
COc1cc(/C=C/C(=O)OCC(=O)NCCC2=CCCCC2)ccc1O	inactive
COc1ccc(OC)c(CN2CCSCC2)c1	inactive
CCOc1cc(N2CCOCC2)c(OCC)cc1NC(=O)c1ccc(C)s1	inactive
CCOC(=O)SC1=N/C(=C\c2ccc(N(C)C)cc2)C(=O)S1	inactive
CN(C)c1cc2c3ccccc3n(C)c2cc1N	inactive
Cc1ccc(/C=[N+](\[O-])c2ccc(N(C)C)cc2)c2nsnc12	inactive
COc1ccc(NC2=NCCC2)cc1	inactive
COc1cc(/C=C/C(=O)OCC(=O)N2CCC(Cc3ccccc3)CC2)ccc1O	inactive
Cc1ccc2oc(=O)c(/C=C(\O)c3ccccc3)nc2c1	inactive
C/C(=N\NC(=O)CSCc1ccccc1Cl)c1cc(O)ccc1O	inactive
COc1ccc(C(=O)Nc2ccc(N3CCCCCC3)cc2)cc1S(=O)(=O)N1CCOCC1	inactive
CCOc1ccc(Nc2n[nH]c(=S)s2)cc1	inactive
COc1cc(/C=N\NC(=O)CNC(=O)C(c2ccccc2)c2ccccc2)ccc1O	inactive
CSc1ncnc2c1ncn2CCCNc1ccc(C)c(C)c1	inactive

SMILES	outcome
CCOC(=O)c1sc(/N=C/c2c(O)ccc3ccccc23)cc1C	inactive
Nc1ccc(Nc2nc(-c3cc4ccccc4oc3=O)cs2)cc1	inactive
Nc1ccc2c(c1Br)Cc1ccccc1-2	inactive
COc1cc(CN2CCN(Cc3ccc(C(F)(F)F)cc3)CC2)cc(OC)c1OC	inactive
Nc1c(Cl)cc(NC(=O)c2ccccc2C(=O)O)cc1Br	inactive
COc1ccc2c(c1OC)C(=O)OC2CC(=O)c1ccc(O)c(O)c1 (stereo not drawn)	inactive
O=C(/C=C/c1ccc(O)c(O)c1)NC(=O)c1ccccc1O	inactive
COc1ccc(/C=N/NC(=O)c2ccc(CSc3nc(C)cc(C)n3)cc2)cc1O	inactive
O=C(COc1cccc2cccnc12)N/N=C/c1ccc(O)cc1	inactive
COc1ccc(NC(=O)c2cccc(-c3ccc(O)cc3)c2)cn1	inactive
O=C(Nc1ccccc1)c1cccc(-c2nnc(-c3ccccc3)o2)c1	inactive
O=C(CN1CCCCCC1)NCC1CCCO1 (stereo not drawn)	inactive
C#CCOCCOCCOCCNc1nc(N2CCN(C(=O)C([C@@H](C)O)n3cc([C@@H](N)CCCCN)nn3)CC2)nc(N2CCN(C(=O)[C@H](CO)n3cc([C@@H](N)C(C)C)nn3)CC2)n1 (stereo partly drawn)	inactive
OCCN(C=NC1=NN(c2cccc(C(F)(F)F)c2)CC1)CCO	inactive
O=C(N/N=C/c1ccc(O)c(O)c1)c1ccc(-n2cnnn2)cc1	inactive
Cc1cc(-c2n[nH]c(=S)n2/N=C/c2sccc2C)n[nH]1	inactive
COc1ccc(NCCC#N)cc1	inactive
COc1ccc(NC2CCCN(C(=O)c3cccc(N(C)C)c3)C2)cc1 (stereo not drawn)	inactive
CCOc1cc(N2CCOCC2)c(OCC)cc1NCC(=O)N1CCN(Cc2ccccc2)CC1	inactive
Cc1[nH]n(-c2ccccc2)c(=O)c1/C=N/N(C)c1ccccc1	inactive
Nc1ccc(N2CCN(c3cccc(Cl)c3)CC2)cc1	inactive
Brc1cccc(OCCN2CCOCC2)c1	inactive
CCS(=O)(=O)NC(C)C(c1cccs1)N1CCN(c2ccc(OC)cc2)CC1 (stereo not drawn)	inactive
O=C1CCCCCN1Sc1ccccc1	inactive

SMILES	outcome
C=C1c2cccc(O)c2C(O)=C2C(=O)[C@]3(O)C(O)=C(C(N)=O)C(=O)[C@@H](N(C)C)[C@@H]3[C@@H](O)[C@H]12	inactive
CCOc1cc(-c2cc(-c3ccc(N)cc3)nc(N)c2C#N)ccc1O	inactive
CCOc1cc(-c2cc(-c3ccccc3)nc(N)c2C#N)ccc1O	inactive
CCOc1cc(/C=N/NC(=O)c2ccccc2-n2cccc2)ccc1O	inactive
Nc1ccc2nc(-c3ccc(Cl)cc3)[nH]c2c1	inactive
Nc1ccc2nc(-c3cccnc3)[nH]c2c1	inactive
COc1cc(CNC2CCCCC2OC)cc(OC)c1 (stereo not drawn)	inactive
COc1ccc2c3c(cccc13)N(C)N=C2C	inactive
Cc1cccc(N2CCC(N=CN(C)C)=N2)c1	inactive
CCOC(=O)N/N=C/c1ccc(N(CC)CC)cc1O	inactive
O=C(CCC(=O)Nc1ccc(F)cc1)N/N=C/c1ccc(O)cc1	inactive
Cc1cc(N2CCCC2)ccc1NC(=O)CN1C(=O)NC2(CCCCC2)C1=O	inactive
COc1cc(CN(C)CCc2ccccn2)cc(OC)c1OC	inactive
COc1ccc(CN(C)CCc2ccccn2)cc1OC	inactive
COc1cc(/C(C)=N/N2CCN(Cc3ccc(C)cc3)CC2)ccc1O	inactive
O=C(CN1CCN(S(=O)(=O)c2ccccc2F)CC1)N1CCc2ccccc2C1	inactive
O=c1c2sc3ccccc3c2[nH]c(=S)n1CCN1CCOCC1	inactive
O=C(O)CCCn1c(=S)[nH]c2c(sc3ccc([N+](=O)[O-])cc32)c1=O	inactive
COc1cc(/C=N/NC(=O)c2cnccn2)ccc1O	inactive
CC1CN(CCCCN2C(=O)c3ccccc3C2=O)CC(C)O1 (stereo not drawn)	inactive
CCCCN(CC)CCNC(=O)CCC(=O)Nc1ccc2nc(N3CCN(C)CC3)cc(C)c2c1	inactive
CCCCN(CCCC)CCNC(=O)CSCc1ccc(C)cc1	inactive
CC1(C)Nc2cccc3cccc(c23)N1	inactive
COc1ccc(Br)cc1CN1CCC(N2CCCC2)CC1	inactive

SMILES	outcome
CCOc1ccc(NCc2cccn2-c2nnc(N3CCC(C(=O)NCCCN4CCCCC4)CC3)s2)cc1	inactive
CC(/C=C/c1ccc(O)cc1)=N/O	inactive
COc1ccc(NC2CCCN(C(=O)CSc3ccccc3)C2)cc1OC (stereo not drawn)	inactive
CC1(C)OC(=O)C(=Cc2ccc(-c3ccc(S(N)(=O)=O)cc3)o2)C(=O)O1	inactive
Cc1ccc(/C=C2/C(=O)ON=C2c2ccccc2)o1	inactive
Cc1ccc(/C=C2/C(=O)c3ccc(C(=O)O)cc3C2=O)o1	inactive
O=S(=O)(O)c1cc(O)c2cc(Nc3ccccc3)ccc2c1	inactive
Nc1ccccc1Nc1cccc(C(F)(F)F)c1	inactive
CCOC(=O)c1[nH]c2ccc(C)cc2c1N	inactive
COc1cc(/C=C/C(=O)OCc2cn3cc(Cl)ccc3n2)ccc1O	inactive
CC(=O)Nc1ccc(Nc2ccccc2)cc1	inactive
O=C(Nc1ccc(Nc2ccccc2)cc1)C1CC1	inactive
Cc1oc(-c2ccccc2)cc1C(=O)Nc1ccc(N(C)C)cc1	inactive
O=C(O)c1ccccc1C(=O)Nc1ccc(Nc2ccccc2)cc1	inactive
CCN1CCN(c2ccc(N=Cc3ccc(O)cc3O)cc2)CC1	inactive
Cc1ccc(C)c(OCCCCN2CCCCC2)c1	inactive
CCOc1cc(/C=C/c2cccc[n+]2C)ccc1O	inactive
c1csc(CNc2ccc3c(c2)OCCO3)c1	inactive
Cc1ccc(S(=O)(=O)Oc2ccc(/C=C3\C(=N)N4N=C(S(C)(=O)=O)SC4=NC3=O)cc2)cc1	inactive
CCN(CC(=O)NCc1ccc(F)cc1)C(=O)CN1CCN(c2ccc(OC)cc2)CC1	inactive
O=C(CNCC1CCCO1)Nc1ccc(N2CCCCCC2)cc1 (stereo not drawn)	inactive
Cc1ccccc1N1C(S)=C(C#N)C(=O)NC1c1cccs1 (stereo not drawn)	inactive
